BAZ2B block = qHTS Assay for Inhibitors of BAZ2B. AlphaScreen BAZ2B-H3K14Ac peptide displacement. hit rate 4.4% among 360,000. Potency, µM (titrated, usually from 114 µM), for inactives: top-dose activity change, negative = inhibition, hits mostly inhibitors. Bromodomain adjacent to zinc finger domain protein 2B (Homo sapiens), Q9UIF8; note: % is set by controls: 0 for no effect and ±100 for the full control effect; nearly all actives have a fitted effect of over 60% in size
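BAZ2B 50 nM plus b-H3(5-23)K14Ac 50 nM, PBS pH 7.4/0.01% Tween-20, 30 min RT; compound added (max 110 uM), 30 min RT; streptavidin donor/Ni-chelate acceptor beads 10 ug/mL final, 20 min dark; AlphaScreen read.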
HP1b binding inh = HTS for Inhibitors of HP1-beta Chromodomain Interactions with Methylated Histone Tails; AlphaScreen HP1-beta / biotin-H3K9me3 peptide binding; Potency, µM (titrated, usually from 114 µM), for the others: at the highest dose activity change, negative = inhibition, hits mostly inhibitors; hit rate 0.56% among 390,000; AID 540317, 2011; note: nearly all actives have a fitted effect of over 70% in size
Target sequence (P83916 whole entry, looked up): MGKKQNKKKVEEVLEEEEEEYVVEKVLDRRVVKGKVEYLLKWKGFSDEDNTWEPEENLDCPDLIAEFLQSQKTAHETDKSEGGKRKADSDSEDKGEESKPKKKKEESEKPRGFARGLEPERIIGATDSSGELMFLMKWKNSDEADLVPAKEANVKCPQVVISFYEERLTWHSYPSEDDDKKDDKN
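Compound inhibition of the preformed complex between 50 nM HP1-beta and 50 nM biotinylated H3K9me3 peptide was read by AlphaScreen. Buffer was PBS pH 7.4 with 0.01% Tween-20. Incubations ran 30 min at room temperature, with 10 ug/mL donor/acceptor beads.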
GLS inh = qHTS for Inhibitors of Glutaminase (GLS). Glutaminase kidney isoform, mitochondrial (Homo sapiens), O94925. GLS enzymatic activity, qHTS titration. hit rate 0.21% among 410,000. Potency, µM (top dose mostly 45.5 µM), inactives show at the top dose activity change, negative = inhibition, hits mostly inhibitors. AID 624170, 2012; note: % is set by controls: 0 for no effect and ±100 for the full control effect
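Coupled fluorescence readout: glutamate oxidase/HRP/Amplex Red detect glutamate formed by hKGA from L-glutamine (1 mM solution added). Buffer 45 mM KH2PO4 pH 8.2, 0.02% Tween-20; reads at t0 and 30 min RT.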
G9a block = qHTS Assay for Inhibitors of Histone Lysine Methyltransferase G9a. Histone-lysine N-methyltransferase EHMT2 (Homo sapiens), Q96KQ7. G9a H3K9 monomethylation, AlphaScreen, 2 h. Potency, µM (top dose mostly 102 µM), without a hit: at the highest dose activity, negative = inhibition, actives largely listed as inhibitors. hit rate 8.8% among 350,000. AID 504332, 2011; note: % is set by controls: 0 for no effect and ±100 for the full control effect; nearly all actives have a fitted effect of over 75% in size
Target sequence (Q96KQ7 913-1193 limits assumed): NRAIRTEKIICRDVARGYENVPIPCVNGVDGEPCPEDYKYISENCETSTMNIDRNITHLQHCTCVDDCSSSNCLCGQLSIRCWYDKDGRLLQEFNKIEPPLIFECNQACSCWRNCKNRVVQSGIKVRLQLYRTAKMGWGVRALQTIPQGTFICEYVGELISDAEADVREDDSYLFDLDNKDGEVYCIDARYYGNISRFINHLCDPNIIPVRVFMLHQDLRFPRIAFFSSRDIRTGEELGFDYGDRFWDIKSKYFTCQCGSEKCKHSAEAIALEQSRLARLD
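Signal arises when biotinylated H3K9 peptide, once monomethylated, bridges streptavidin donor and antibody-captured acceptor beads. Enzyme at 20 nM was preincubated 15 min with test compounds; peptide 500 nM and SAM 20 uM then reacted for 2 h.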
JMJD2A Tudor = qHTS Assay for Inhibitors of JMJD2A-Tudor Domain | Lysine-specific demethylase 4A (Homo sapiens), O75164 | AlphaScreen JMJD2A-Tudor / H3K4me3 peptide binding | Potency, µM (series often up to 114 µM), for inactives: at the top dose activity change, negative = inhibition, most hits filed as inhibitors | hit rate 4.4% among 390,000; note: % is set by controls: 0 for no effect and ±100 for the full control effect; nearly all actives have a fitted effect of over 50% in size
* hit, by the source's call; ? = inconclusive; . = no result given; [ ] = remark or other dose. This is a sample that favours compounds with a hit; in the whole collection about 10% have one here. Calls come from the whole dose curve; as a rule, active = well fitted curve in the direction sought with a large enough effect; inconclusive = small, poorly fitted or top-dose-only effect, or another doubt; inactive = no such curve, though single readings can be large; an effect the other way counts as inactive or inconclusive. Potency is the fitted concentration of half-maximal effect.

SMILES | BAZ2B block | HP1b binding inh | GLS inh | G9a block | JMJD2A Tudor
COCOCCn1cc(CN2CCS(=O)(=O)N(Cc3ccc(-c4ccc(Cl)c(Cl)c4)cc3)C(C)C2=O)nn1 (configuration not stated) | . | . | 0% | . | .
Cc1cc(C)n2nc(C(=O)OCC(=O)Nc3cc(S(=O)(=O)N4CCOCC4)ccc3Cl)nc2n1 | . | 44% | 11% | . | -2%
Cc1ccc(C(=O)N(CCCN(C)C)c2nc3ccc(Cl)cc3s2)cc1C | . | -11% | -4% | 71µM* | ?
CC(C)(C)OC(=O)N[C@@H](Cc1ccccc1)c1nnc(SCC(N)=O)o1 | -10% | 39% | -2% | ? | -22%
O=S1(=O)N=C2CCCCCN2C(c2ccc(F)cc2)N1 (configuration not stated) | -14% | 26% | -6% | 3% | -14%
CC1(C)S[C@@H]2[C@H](NC(=O)[C@H](N)c3ccccc3)C(=O)N2[C@@H]1C(=O)OCOC(=O)[C@@H]1N2C(=O)C[C@@H]2S(O)(O)C1(C)C | . | . | 4% | . | .
CC(C)N1C(=O)C(O)(c2c[nH]c3ccccc23)c2ccccc21 (configuration not stated) | ? | 16% | 4% | -40%[59 µM] | -21%
CC(=O)Oc1ccc(C#C/C=C2\c3ccccc3C(=O)N2c2ccccc2)cc1 | . | 25% | -2% | . | -28%
O=C(CC1C(=O)NCCN1CC1CCCCC1)NCc1ccc(F)cc1F (configuration not stated) | 1% | 38% | -5% | . | -13%
O=C(CSc1cccc[n+]1[O-])c1ccc(Cl)s1 | -19% | 36% | ? | 10µM* | 3%
O=C(NN=Cc1cc(Cl)ccc1[N+](=O)[O-])c1ccco1 | . | 29% | -1% | . | -8%
C#CCOCCOCCOCCNc1nc(N2CCOCC2)nc(N2CCN(C(=O)CCCCCCCCCCNC(=O)[C@@H](CCSC)n3cc(CCO)nn3)CC2)n1 | -5% | 10% | 2% | 12%[2.33 µM] | -32%
CC(C)c1ccc(C2CC(=O)N3CN(Cc4ccco4)CSC3=C2C#N)cc1 (configuration not stated) | 50µM* | ? | -4% | 2.8µM* | 40µM*
Cc1nn(CC(=O)NC2CCCCC2)c(=O)c2cc3cc(F)ccc3n12 | 3% | 2% | -12% | 4%[59 µM] | -8%
Cn1c(=O)c(=O)n(C)c2cc(N3CCCC3)c(NS(=O)(=O)c3ccc(F)cc3)cc21 | -17%[57.1 µM] | 50% | -14% | 40µM* | -24%
COc1ccc(-c2nc3ccccc3[nH]2)cc1 | 9% | 29% | 4% | 9% | -4%
Cc1ccc(-n2c(C3CC3c3ccc(Cl)cc3)n[nH]c2=S)cc1 (configuration not stated) | -28% | 17% | -7% | 2µM* | -27%
CC1CCC(N2CCN(C(=O)c3ccccc3F)CC2)CC1 (configuration not stated) | 79µM* | ? | 0% | 16µM* | 28µM*
CCO/C=C1\C(=O)N(c2ccccc2)C(=O)c2ccccc21 | ? | 25% | -6% | 25µM* | -28%
Cc1nc(SCC(=O)N2CCN(c3ccccc3)CC2)n[nH]1 | -2% | -14% | 4% | 40µM* | -2%
CCC(C)Sc1cc(-c2nc3ccc(C)cn3c2NCc2ccccc2)ccc1OC (configuration not stated) | . | ? | 34% | . | 56µM*
O=C(Nc1nnc(-c2ccncc2)o1)c1cccc(N2C(=O)CCC2=O)c1 | . | 22% | 0% | ? | 6.3µM*
CCOc1ccccc1N(CC(=O)NC1CCCC1)C(=O)CNC(=O)c1cccs1 | 2% | 4% | 5% | 14% | -12%
COc1cccc(CN2CCN(Cc3ccc4c(NC(C)=O)cccc4n3)CC2CCO)c1 (configuration not stated) | -12% | 31% | -12% | 50µM* | 22µM*
CC(C)N1CCC(C)(C(=O)Nc2ccc(-n3cccc3)cc2)C1 (configuration not stated) | . | . | 18% | . | .
SMILES | BAZ2B block | HP1b binding inh | GLS inh | G9a block | JMJD2A Tudor
CC(C)(C)c1cc(CN2CCCC(O)C2)c(O)c(C(C)(C)C)c1 (configuration not stated) | 79µM* | 9% | 4% | ? | ?
COc1ccccc1OCC(=O)NCCCn1ccnc1 | 79µM* | 17% | 0% | -19% | -33%
COc1ccc(NC(=O)CN(C)C(=O)c2cc(-c3ccc(Cl)cc3)nc3ccccc23)cc1 | -22% | 18% | -11% | ? | -28%
O=C(NNC(=S)Nc1ccccc1)c1cc(Br)ccc1Cl | -21% | 3% | -24% | 40µM* | -24%
CCN(CC)c1ccc(NC(=O)CN2CCN(c3ccc(F)cc3)CC2)cc1 | ? | -17% | 52% | 8.9µM* | ?
Cc1cccc(C(=O)NC(=S)N2CCN(C)CC2)c1 | -31% | 11% | 13% | 79µM* | -17%
CCC1CCc2sc(C(=O)OCC(=O)N(CCOC)c3c(N)n(Cc4ccccc4)c(=O)[nH]c3=O)cc2C1 (configuration not stated) | 1% | 11% | 5% | 28µM* | -8%
Cc1cccc(-c2nc(C)c(CCNC(=O)C(=O)Nc3cccc(Cl)c3C)s2)c1 | 3% | 22%[57 µM] | -5% | 6%[59 µM] | 0%
Oc1ccc2c(ccc3[nH]cnc32)c1 | -28% | 20% | 21% | 50µM* | -8%
COc1cc(OC)cc(C(=O)NC(=S)Nc2ccc3oc(=O)ccc3c2)c1 | -5% | -5% | -3% | 8% | ?
COc1cc(C(=O)Nc2ccncc2)cc(OC)c1OC | 6% | 30% | 0% | -12% | -4%
Fc1ccc(N/N=C2/CC(c3ccccc3)Oc3ccccc32)c(F)c1 (configuration not stated) | ? | -21% | 2% | 10µM* | ?
CCc1cccc(C)c1NC(=S)NCc1ccc2[nH]c(C)cc2c1 | 40µM* | 5% | 9% | ? | ?
COc1ccc(-c2[nH]c(-c3ccc(Cl)cc3)nc2SCC(=O)Nc2nccs2)cc1 | -27% | 21% | -4% | ? | -24%
O=C(Cc1n[nH]c(=O)c2ccccc12)Nc1cc(Cl)ccc1-n1cncn1 | 13% | 42% | -8% | -6% | -4%
O=C(Nc1ccc(NC(=O)C2CCCCC2)nc1)c1cccc(F)c1 | -20% | -9% | 4% | -5% | -14%
COc1ccc(S(=O)(=O)NNC(=O)Cc2csc(C)n2)cc1[N+](=O)[O-] | 79µM* | 4% | -1% | ? | ?
COCCCn1c(=O)c2ccccc2n(Cc2ccccc2)c1=O | ? | 41% | -4% | 6.3µM* | -5%
NC(=S)N/N=C/c1ccc(-c2cc(Cl)cc(Cl)c2)o1 | -33% | 9% | 21% | 13µM* | -35%
CNc1cncc(-c2ccc(OCCCN(C)C)nc2)n1 | . | . | 12% | . | .
O=C(C=Cc1ccco1)c1ccc([N+](=O)[O-])cc1 | . | ? | -18% | . | ?
Cc1cc(C(=O)CN2C(=O)C(=O)N(Cc3ccccc3)C2=O)c(C)n1-c1ccccc1F | -17% | 3% | 15% | -4% | -18%
O=C1NCN(c2ccccc2)C12CCN(CCCC(c1ccc(F)cc1)c1ccc(F)cc1)CC2 | ? | -31% | 20% | 10µM* | 40µM*
CCSc1ccc2cc(OC)ccc2[n+]1CC | 11% | 29% | ? | 20µM* | ?
Cc1cc2c(cc1C)/C(=N/NC(=O)c1ccccn1)CCC2 | 50µM* | 54% | 13% | . | -6%
COc1ccc2[nH]c(C(=O)O)c(NC(=O)c3cc(OC)c(OC)c(OC)c3)c2c1 | -8% | 18% | 22% | ? | -14%

Source: PubChem BioAssay (National Center for Advancing Translational Sciences (NCATS))
